# Shiga inhibitor – A qHTS for Small Molecule Inhibitors of Shiga Toxin. Vero cells, Shiga toxin protein synthesis inhibition reporter. inhibition, % at 38.7 µM. actives 9.2% (n = 290,000); in the data active = inhibition mostly above about 28%, no sharp cut-off; inactive = mostly below about 43%; also: 0% is about no effect
# Pf growth 96h – Primary qHTS for delayed death inhibitors of the malarial parasite plastid, 96 hour incubation; actives 6.9% (n = 320,000); Potency, µM (doses to about 28.7 µM), for inactives: at the highest dose activity change, negative = inhibition, most hits filed as inhibitors; P. falciparum luciferase reporter growth, 96 h; also: potency is read from the fitted curve at half-maximal effect; % is scaled to controls: 0 for no effect and ±100 for the full control effect
#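 Two parasite generations (96 h, 37 C, 5% CO2) of compound exposure in infected erythrocytes (0.05% parasitemia, 2% hematocrit). Luciferase-reporter P. falciparum; decreased luminescence indicates inhibited growth, aimed at apicoplast-acting delayed death.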
# SARS PLP yeast – qHTS of Yeast-based Assay for SARS-CoV PLP | S. cerevisiae expressing SARS-CoV PLpro, growth rescue | Potency, µM (titrated, usually from 32.9 µM), for the others: at the top dose activity, positive = growth rescue, most hits filed as activators | actives 0.19% (n = 330,000) | AID 485353, 2010; calls by dose curve; also: potency is read from the fitted curve at half-maximal effect; 0% is about no effect; nearly all actives have a fitted effect of over 55% in size
# CHX counter – Cycloheximide Counterscreen for Small Molecule Inhibitors of Shiga Toxin; cell reporter, cycloheximide protein synthesis inhibition counterscreen; max response, %; actives 12% (n = 300,000); AID 2314, 2010; in the data active = max response mostly above about 13%, no sharp cut-off; inactive = mostly below about 14%; also: read at 38.3 µM for the half of the compounds with a filed dose; 0% is about no effect
# Pf growth 48h – Primary qHTS for delayed death inhibitors of the malarial parasite plastid, 48 hour incubation; P. falciparum luciferase growth in erythrocytes, 48 h; Potency, µM (top dose mostly 28.7 µM), for inactives: at the top dose activity change, negative = inhibition, actives largely listed as inhibitors; actives 5.9% (n = 310,000); AID 504832, 2011; also: potency is read from the fitted curve at half-maximal effect; % is scaled to controls: 0 for no effect and ±100 for the full control effect
#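 Cell-based growth assay: transgenic P. falciparum expressing firefly luciferase, cultured in red cells within RPMI 1640 containing 0.5% w/v Albumax, 24 mM bicarbonate and gentamycin. A drop in luciferase activity indicates inhibition.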
# AMA1 RON2 block – qHTS for Inhibitors of AMA1-RON; Towards Development of Antimalarial Drug Lead: Primary Screen; Plasmodium falciparum AMA1 (3D7) - RON2 peptide interaction; AID 720542, 2013; Potency, µM (titrated, usually from 58.2 µM), for inactives: top-dose activity change, negative = inhibition, hits mostly inhibitors; actives 0.2% (n = 360,000); AlphaScreen AMA1-biotinylated RON2 peptide binding;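 also: potency is read from the fitted curve at half-maximal effect; 0% = vehicle wells and -100% = peptide control; nearly all actives have a fitted effect of over 45% in size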
#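 AMA1 (3D7) with his tag at 25 nM final met compounds first, then biotinylated RON2 peptide at 25 nM; detection used donor plus acceptor beads, 10 µg/mL apiece, read by AlphaScreen after 30 min at room temperature.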
# Active calls of the source: *; ? = inconclusive; · = not tested or not shown; [ ] = dose if it differs, or a comment. The list is not random: actives were taken first. Their share in the collection is about 19%. Unless noted, calls follow the shape of the dose curve; as a rule, active = well fitted curve in the direction sought with a large enough effect; inconclusive = small, poorly fitted or top-dose-only effect, or another doubt; inactive = no such curve, though single readings can be large; an effect the other way counts as inactive or inconclusive.
SMILES,Shiga inhibitor,Pf growth 96h,SARS PLP yeast,CHX counter,Pf growth 48h,AMA1 RON2 block
c1ccc(-c2ccc(-c3csnn3)cc2)cc1,56.6*,484.5%,-1.8%,33.1*,70.5%,3.0%
CC1(C)CC(=O)C2=C(C1)c1c(ccc3ccccc13)NC2c1ccc(Br)o1 (stereo not drawn),-7.3,?,1.8%,-1.5,·,-4.1%
CCN(CC)CCNC(=O)CCn1c(=S)[nH]c2cc3c(cc2c1=O)OCO3,-0.1,14.8%,-1.1%,-4.6,14.2%,8.5%
O=[N+]([O-])c1cccc(C=NN2CCCCCC2)c1,·,·,·,·,·,17.8µM*
Cc1cc2nc(/C(C#N)=C/c3ccncc3)[nH]c2cc1C,39.4,0.5%,-0.5%,10.7,-15.8%,112.9%
O=C(Nc1nnc(C2CC2)s1)C1Cc2ccccc2CN1C(=O)c1ccco1 (stereo not drawn),39.4*,?,0.8%,22.9*,-24.4%,2.4%
O=c1c([N+](=O)[O-])cn(Cc2ccccc2)c(=O)n1Cc1ccccc1,·,·,·,·,·,-17.5%
CC(C)c1ccc(NC(=O)CSc2nc3ncccc3[nH]2)cc1,17.9,-14.7%,·,18.8*,-3.7%,23.4%
CC(C)c1ccc(/C=C/C(=O)N2CCCCCC2)cc1,31.0,101.5%,10.7%,21.3*,77.2%,-3.6%
O=C(O)c1ccc(N/N=C/c2ccc(-c3ccccc3)cc2)cc1,100.5,397.7%,-16.0%,26.5*,285.5%,?
Cc1ccc(C(=O)N/N=C\c2ccc3c(c2)OCO3)cn1,28.3,27.3%,-2.5%,17.0,9.5%,-10.1%
Nc1nc(-c2ccc(NC(=O)c3ccco3)cc2)cs1,40.3*,123.4%,-5.7%,16.9*,11.2%,-9.9%
O=C(CN1CC(=O)Nc2ccccc21)Nc1ccc(F)c(F)c1,74.6*,?,-0.4%,29.8*,39.0%,13.8%
C[C@@H]1C2CC(C/C2=N\NC(=O)c2ccncc2)C1(C)C (stereo partly drawn),-7.2,-20.8%,-0.5%,11.0,-19.9%,57.1%
Oc1ccccc1CNc1ccc(OC(F)(F)F)cc1,55.3*,?,-2.6%,34.7*,?,1.0%
Cc1nc(-c2cccc(NC(=O)c3ccc(-n4cccn4)cc3)c2)cs1,·,15.4%,5.7%[6.58 µM],·,-13.2%,-6.0%
CCc1ccc(CN2CCC(Oc3ccc(C(=O)N4CCCCC4)cc3)CC2)cc1,-3.0,?,-5.9%,0.6,-28.8%,-13.4%
Oc1ccc(Br)cc1CNc1ccccn1,38.2,6.57µM*,-1.6%,13.5*,?,1.0%
CCOC(=O)N1CCN(CC(O)COc2ccc(OC)cc2C(C)(C)C)CC1 (stereo not drawn),-3.6,4.6%,-5.3%,-1.3,-11.4%,5.2%
Cc1cc(C(=O)N/N=C2\CC(=O)CC(C)(C)C2)c(C)n1-c1ccccc1,88.5*,?,-3.0%,86.5*,?,48.5%
CNc1nc(Cl)nc(Nc2ccccc2)n1,45.2*,?,-0.6%,40.3*,0.0%,-0.3%
Cc1nc2ccccc2cc1OCc1ccc(Cl)cc1,101.1*,14.0%,-21.2%,54.0*,2.7%,5.9%
Cc1ccccc1NC(=O)C1C2/C=C\CCCCC21 (stereo not drawn),11.1,261.2%,-5.2%,-0.9,26.9%,-7.1%
Cc1ccc(Nc2nc(C)nc3c2oc2ccccc23)cc1,22.3,?,-1.4%,11.2*,?,-11.4%
COc1cc(OC)cc(C(=O)OCC(=O)NC2CCCCCCC2)c1,·,·,·,·,·,1.7%
SMILES,Shiga inhibitor,Pf growth 96h,SARS PLP yeast,CHX counter,Pf growth 48h,AMA1 RON2 block
CCOC(=O)N1CCN(c2ccc(C(=O)c3cccc(F)c3)cc2)CC1,0.4,33.2%,-5.2%,22.7,·,38.5%
O=C(CSc1nnc2c(n1)[nH]c1ccccc12)Nc1ccc2c(c1)OCO2,19.6,·,-4.5%,17.1,4.5%,-3.6%
CCCSc1cc(N2CCOCC2)nc(-c2ccccc2Cl)n1,-13.8,11.7µM*,-21.0%,11.1,·,13.6%
COc1ccc(CCNCC(O)COc2ccc(OC)cc2C(C)(C)C)cc1 (stereo not drawn),-10.1,2.33µM*,-2.6%,-6.7,2.33µM*,-24.5%
C[C@@H]1CCCCO[C@H](CN(C)S(=O)(=O)c2ccccc2)[C@@H](C)CN([C@H](C)CO)C(=O)c2cc(NC(=O)Cc3ccccc3)ccc2O1,·,·,·,·,·,-7.4%
CN(C(=O)c1cccc(NC(=O)Cc2ccc(NC(=O)C3CCCN(C(=O)C4CCCCC4)C3)cc2)c1)C1CCC1 (stereo not drawn),·,·,·,·,·,5.9%
Fc1ccc(-c2cn3ccccc3n2)cc1,76.9,-8.2%,-12.9%,34.0*,172.6%,0.0%
CC(C)N(C(=O)[C@H]1CC(CC(=O)NCc2cccc(C(F)(F)F)c2)C(=O)N2CCc3c([nH]c4ccccc34)[C@]12C)C(C)C (stereo partly drawn),·,·,-1.0%,·,·,-16.5%
CC(=O)c1cc2c(cc1F)C(C)(C)CCC2(C)C,·,·,·,·,·,-12.3%
CC(C)OC(=O)c1ccc(NC(=O)C2C3CC4OC(=O)C2C4C3)cc1 (stereo not drawn),60.5*,·,1.9%,33.5*,233.6%,-6.2%
O=C(NCCCN1CCCC1=O)c1cccc(NS(=O)(=O)c2ccc(Br)cc2)c1,·,0.0%,-0.3%,·,?,0.4%
CCOc1cccc(OCCOCCN(C)C)c1,51.8*,12.4%,-4.6%,12.1,-0.8%,-4.9%
O=C(Nc1cccc(Cl)c1)N1CCN(c2ncccn2)CC1,16.4,-19.6%,-7.7%,13.8*,-0.4%,4.3%
CC(C)C[C@H]1CN(CCCC[C@H]2CNC(=O)C(=O)N2CCc2ccccc2)C(=O)C(=O)N1CC1CCCCC1,·,·,·,·,·,6.6%
NC(=O)c1ccc(N=Cc2c(O)n(Cc3ccco3)c(=O)[nH]c2=O)cc1,-8.0,21.9%,0.0%,-5.1,73.8%,-18.7%
CCCCn1c(=O)[nH]c2nc3cc(NC(C)=O)ccc3nc2c1=O,4.7,2.3%,0.5%,6.6,14.7µM*,4.9%
CC1Cc2ccccc2N1Cc1cccc([N+](=O)[O-])c1 (stereo not drawn),-7.9,-1.6%,0.3%,8.6,-9.6%,10µM*
O=C1NC(c2cc3ccccc3nc2Cl)Nc2ccccc21 (stereo not drawn),-6.2,1.85µM*,-2.9%,-5.1,2.94µM*,-6.4%
CCCCc1nnc(NC(=O)c2ccccc2OCc2c(C)noc2C)s1,·,0.928µM*,13.7%,·,9.28µM*,-0.2%
CC(=O)Oc1ccc2occ(C(=O)c3cccs3)c2c1,66.8*,33.8%,-9.0%,36.8*,·,-3.6%
